{"source": "PubChem BioAssay AID463173", "about": "(ICCB-Longwood Screening Facility, Harvard Medical School, 2010)", "note": "In all, about 52,000 compounds went through this assay and about 4,300 (8.3%) were called active. The entries come from a sample that favours actives as a whole. Values without a mark were called inactive. No stated cut-off is given here; in the data, active means survival mostly below about 52% (no sharp cut-off); inactive means mostly above about 56%.", "data": [{"tested_on": "DeltatarO mutant", "assay": "S. aureus survival, RN4220 and DeltatarO strains – OD600, teichoic acid synthesis inhibitors, primary screen (AID 463173)", "settings": "S. aureus RN4220 wild type/DeltatarO growth, OD600, 18 h, stronger effect = lower value, screened at 18.75 µg/mL (by protocol)", "values": [{"smiles": "CCN(CCCNC(=O)c1cc2cc3ccc(OC)cc3nc2s1)c1cccc(C)c1", "survival": "83%"}, {"smiles": "COCC(=O)NC1CCN(Cc2nnnn2Cc2ccc3c(c2)OCO3)CC1", "survival": "87%"}, {"smiles": "COc1ccccc1N1CCN(C(=O)Cc2c(C(=O)O)c(C)cn2C)CC1", "survival": "-5% (active)"}, {"smiles": "Cc1ccc2[nH]c(C)c(CCNC(=O)c3cc4cc(Br)ccc4oc3=O)c2c1", "survival": "37% (active)"}, {"smiles": "Cc1ccc(C)c(S(=O)(=O)c2nnn3c2nc(Nc2ccc(C)c(C)c2)c2sccc23)c1", "survival": "77%"}, {"smiles": "CCN(CC)CCNC(=O)c1[nH]c2ccccc2c1Sc1ccc(Cl)cc1", "survival": "45%"}, {"smiles": "COc1ccc(C(=O)Nc2cccc(OCc3cc(=O)n4c5c(sc4n3)CCCC5)c2)cc1OC", "survival": "53%"}, {"smiles": "CCc1ccc(OCC(=O)Nc2ccc3oc(-c4ccc(OC)cc4)nc3c2)cc1", "survival": "62%"}, {"smiles": "Cc1nn(-c2ccccc2)c2c1N(CCCC(=O)NCc1ccccc1)C(=O)CS2", "survival": "99%"}, {"smiles": "O=C(C1CC(c2ccccc2O)=NO1)N1CCCC1", "note": "(stereo unspecified)", "survival": "91%"}, {"smiles": "CN(C)CCNC(=O)c1ccc(-n2c(-c3ccccc3)cc3c2CCCCC3)cc1", "survival": "53%"}, {"smiles": "COc1cc(S(=O)(=O)N2CCN(C)CC2)c(C)cc1C", "survival": "78%"}, {"smiles": "COc1ccc(N2CCN(C(=O)C(C)n3c(=O)cc(C(F)(F)F)c4c(C)nn(C)c43)CC2)cc1", "note": "(stereo unspecified)", "survival": "97%"}, {"smiles": "CCNC(=O)CC1C(=O)N(c2ccc(F)cc2)C(=O)N1CCOC", "note": "(stereo unspecified)", "survival": "84%"}, {"smiles": "CCOc1cccc2sc(NC(=O)c3ccc(S(=O)(=O)N4CCc5ccccc54)cc3)nc12", "survival": "71%"}, {"smiles": "O=C(C1CC1)N1CCN(c2nc3ccc(F)cc3s2)CC1", "survival": "117%"}, {"smiles": "COc1ccc(-c2nc(C)c(CCNC(=O)c3c(F)cccc3F)s2)cc1", "survival": "84%"}, {"smiles": "Cc1ccc(N2CCN(C(=O)c3ccc(Nc4nc5ccccc5n5nnnc45)cc3)CC2)c(C)c1", "survival": "82%"}, {"smiles": "Cc1cc(-c2ccccc2)n2nc(N)nc2n1", "survival": "99%"}, {"smiles": "Cc1ccc(CNC(=O)C(=O)NCC(c2ccc3c(c2)OCO3)N2CCOCC2)cc1", "note": "(stereo unspecified)", "survival": "64%"}, {"smiles": "O=C(Cn1c(=O)n(Cc2ccco2)c(=O)c2oc3ccccc3c21)Nc1ccccc1", "survival": "67%"}, {"smiles": "COc1ccc(-c2nnc(Nc3ccc(OCC(N)=O)cc3)c3ccccc23)cc1", "survival": "69%"}, {"smiles": "COc1ccc(C(=O)Oc2c(Sc3ccccc3)c(C)nn2-c2ccccc2)cc1OC", "survival": "47%"}, {"smiles": "COc1ccc(S(=O)(=O)N(C)CC(=O)NCc2ccc3c(c2)OCO3)cc1", "survival": "89%"}, {"smiles": "COc1ccc(Nc2ncc(C(=O)Nc3ccc(F)cc3F)c3ccccc23)cc1", "survival": "35% (active)"}, {"smiles": "Clc1nc(Cl)nc(OCCCOc2nc(Cl)nc(Cl)n2)n1", "survival": "94%"}, {"smiles": "CN(C)CCNc1ccc(Cl)nn1", "survival": "96%"}, {"smiles": "COc1ccc(Cl)cc1NC(=O)Cn1ncc2c3ccccc3n(C)c2c1=O", "survival": "135%"}, {"smiles": "COc1ccc(CNc2n[nH]c(-c3ccco3)n2)cc1OC", "survival": "62% (active)"}, {"smiles": "COc1ccc(C(=O)NCC(c2cccnc2)N2CCN(c3ccccc3OC)CC2)cc1", "note": "(stereo unspecified)", "survival": "77%"}, {"smiles": "COc1ccc(CNC(=O)CCc2c(C)nn(-c3ccc(N4CCOCC4)nn3)c2C)c(OC)c1", "survival": "85%"}, {"smiles": "CC(C)(C)OC(=O)N1CCC(c2c(C(=O)N3CCN(c4ncccn4)CC3)cnn2-c2ccc(F)cc2F)CC1", "survival": "6% (active)"}, {"smiles": "Cc1ccc(C(=O)Nc2c(-c3ccccc3)nc3ccccn23)cc1", "survival": "40% (active)"}, {"smiles": "CCOc1ccc(N(Cc2ccccc2)C(=O)c2nc(SC)ncc2Cl)cc1", "survival": "72%"}, {"smiles": "CCOC(=O)c1cc2c(ccn2-c2ccc(F)cc2)n1CC(=O)N1C(C)CCCC1C", "note": "(stereo unspecified)", "survival": "103%"}, {"smiles": "Cc1ccc(-c2nnn3c2nc(N2CCC(C)CC2)c2ccccc23)cc1", "survival": "-6% (active)"}, {"smiles": "Cc1c(-c2ccccc2)nc2ccccc2c1C(=O)O", "survival": "95%"}, {"smiles": "CC(=O)c1cc(-c2ccc(F)cc2)n(CC(=O)NC2CCC(C)CC2)c1C", "note": "(stereo unspecified)", "survival": "67%"}, {"smiles": "C#CCN1C(=O)C(O)(CC(=O)c2ccc(OC)c(OC)c2)c2cc(Br)ccc21", "note": "(stereo unspecified)", "survival": "78%"}, {"smiles": "CC1CCCCN1C(=O)CSc1c2c(nc3cc(Cl)ccc13)CCCC2", "note": "(stereo unspecified)", "survival": "-6% (active)"}, {"smiles": "CCOc1ccccc1NC(=O)CSc1nnc2[nH]c(=O)cc(-c3ccccc3)n12", "survival": "98%"}, {"smiles": "CCCCCN1C(C(=O)c2ccccc2)=C(OC(=O)CC)c2ccccc2S1(=O)=O", "survival": "-4% (active)"}, {"smiles": "COc1cccc(C(=O)N2c3ccc(C)cc3C(C)(c3ccccc3)CC2(C)C)c1", "note": "(stereo unspecified)", "survival": "-5% (active)"}, {"smiles": "COC(=O)N1N=C(c2ccccc2)CC1(O)C(F)(F)F", "note": "(stereo unspecified)", "survival": "85%"}, {"smiles": "CCc1ccc(C2=NN(CCC(=O)NCCc3ccc(Cl)cc3)C(=O)CC2)cc1", "survival": "128%"}, {"smiles": "CCCCC(=O)Nc1cc2nn(-c3ccc(OCC)cc3)nc2cc1C", "survival": "70%"}, {"smiles": "CC(Oc1ccc(F)cc1)C(=O)NCC1(N(C)C)CCCCC1", "note": "(stereo unspecified)", "survival": "83%"}, {"smiles": "Nc1ncnc2nc(SCCO)[nH]c12", "survival": "63% (active)"}, {"smiles": "Cc1ccc(-c2cc3ncc4c(n3n2)-c2cc(F)ccc2OC4)cc1", "survival": "108%"}, {"smiles": "COc1cccc(C2C(C(=O)Nc3ccccc3)=C(C)Nc3nc(-c4ccccc4)nn32)c1", "note": "(stereo unspecified)", "survival": "57% (active)"}, {"smiles": "Cc1ccc(C)c(CN2CCCN(Cc3ccc(F)cc3)S2(=O)=O)c1", "survival": "-5% (active)"}, {"smiles": "COc1ccccc1NC(=O)CSc1ncc2c(n1)-c1ccccc1N(Cc1ccccc1C)S2(=O)=O", "survival": "101%"}, {"smiles": "Cc1ccc(S(=O)(=O)Nc2ccc3c(c2)CCCN3C(=O)c2cccs2)cc1", "survival": "75%"}, {"smiles": "Cc1cccc(C)c1OCc1nc2c3cnn(-c4cccc(F)c4)c3ncn2n1", "survival": "78%"}, {"smiles": "COc1ccc(CSc2nc3ccncc3n2CC(=O)Nc2cc(C)cc(C)c2)cc1", "survival": "60% (active)"}, {"smiles": "Cc1cccc(NC(=O)CSc2nc3ccccc3nc2N2CCCCC2)c1C", "survival": "75%"}, {"smiles": "CCc1nn(-c2ccccc2)c2nc(-c3ccc(O)cc3)c3cc(OC)c(OC)cc3c12", "survival": "74%"}, {"smiles": "Cc1ccc2onc(CC(=O)N3CCN(c4cccc(Cl)c4)CC3)c2c1", "survival": "83%"}, {"smiles": "COC(=O)Cn1nc(C)c2c(C)n(-c3ccccc3)nc2c1=O", "survival": "90%"}, {"smiles": "Cc1ccc(NC(=O)C(=O)c2cc(C)n(-c3ccc(F)cc3)c2C)cc1C", "survival": "89%"}, {"smiles": "COc1ccc(CCNC(=O)c2nc(SCc3ccc(F)cc3)ncc2Cl)cc1OC", "survival": "46% (active)"}, {"smiles": "Cc1oc(-c2cccc(Cl)c2)nc1CN1CCC(C(=O)NCCCN2CCN(c3cccc(Cl)c3)CC2)CC1", "survival": "63%"}, {"smiles": "Cc1nc2ccc(S(=O)(=O)N(C)CC(=O)Nc3ccc(C(C)C)cc3)cc2s1", "survival": "113%"}, {"smiles": "CC1=C(C(=O)OCc2ccc(C)cc2)C(c2ccccc2C(F)(F)F)CC(=O)N1", "note": "(stereo unspecified)", "survival": "124%"}, {"smiles": "O=C(O)c1cccc(N2C(=O)c3cccnc3C2=O)c1", "survival": "83%"}, {"smiles": "COc1ccc(C(=O)c2sc(Nc3cc(Cl)ccc3C)nc2N)cc1OC", "survival": "131%"}, {"smiles": "Cc1ccc(CNC(=O)c2ccc(N3Cc4ccccc4Oc4ncccc43)s2)cc1", "survival": "81%"}, {"smiles": "Cc1c(CN2CCOCC2)c(=O)n(-c2ccccc2)n1C", "survival": "87%"}, {"smiles": "Cc1cc(NC(=O)CSc2ccccc2)no1", "survival": "88%"}, {"smiles": "CN(C(=O)C1CCCN(c2ncnc3c2nc2n3CCCCC2)C1)c1ccccc1F", "note": "(stereo unspecified)", "survival": "81%"}, {"smiles": "COc1ccc(CCC(=O)NCc2ccc3c(c2)CCN3C(=O)c2ccc(Cl)cc2)cc1", "survival": "89%"}, {"smiles": "O=c1c2sc3ccccc3c2n(Cc2ccccc2Cl)c(=O)n1Cc1ccccc1", "survival": "56%"}, {"smiles": "COc1ccc2oc(=O)cc(CN3CCN(c4ccccc4F)CC3)c2c1", "survival": "72%"}, {"smiles": "CC(C)CNS(=O)(=O)c1ccc(N2CCCCS2(=O)=O)cc1", "survival": "82%"}, {"smiles": "CCOc1ccc(-c2cnc(NCc3ccc(OC)cc3OC)n2C)cc1", "survival": "37% (active)"}, {"smiles": "Cc1cccc(Nc2nn3c(=O)c4cc5c(cc4nc3s2)OCO5)c1", "survival": "116%"}, {"smiles": "CC(C)(C)C1CCc2onc(C(=O)Nc3sc4c(c3C(N)=O)CCCC4)c2C1", "note": "(stereo unspecified)", "survival": "45% (active)"}, {"smiles": "CCOc1ccc(N(CC)C(=O)c2cc3c(s2)-c2ccc(Cl)cc2SC3)cc1", "survival": "81%"}, {"smiles": "COc1ccc(-c2noc(-c3ccc(N4CCN(c5ccccc5)CC4)c([N+](=O)[O-])c3)n2)cc1", "survival": "49%"}, {"smiles": "Cc1ccc(NC(=O)Cn2ccn(Cc3ccc(Cl)cc3)c(=O)c2=O)cc1C", "survival": "111%"}, {"smiles": "Cc1cc(Nc2ccccc2C)nc(-n2nc(C)cc2C)n1", "survival": "83%"}, {"smiles": "Cc1cc(NC(=O)CCS(=O)(=O)c2cc(Br)cc3c2N(C(=O)C2CC2)CC3)ccc1Br", "survival": "83%"}, {"smiles": "CC(=O)c1ccc(NC(=O)c2ccc(-c3ccc(Cl)cc3)o2)cc1", "survival": "92%"}, {"smiles": "Cc1ccc(C(=O)N2CCn3c4c(c5cc(C)ccc53)CCCC42)cc1", "note": "(stereo unspecified)", "survival": "-1% (active)"}, {"smiles": "CCCc1nc2nc(C)c(NS(=O)(=O)c3ccc(C)c(C)c3)c(=O)n2[nH]1", "survival": "129%"}, {"smiles": "COc1cc(OC)c(NC(=O)c2noc3c2CSc2ccccc2-3)cc1Cl", "survival": "69%"}, {"smiles": "CCOC(=O)c1cc(NC(=O)c2ccc(F)cc2)c(=O)n2c1oc1ccc(Cl)cc12", "survival": "127%"}, {"smiles": "Cc1cccc2sc(N(CCN(C)C)C(=O)c3ccc4c(c3)OCCO4)nc12", "survival": "119%"}, {"smiles": "Cn1nc(C(=O)NCc2ccccc2)c2c1-c1ccccc1S(=O)(=O)C2", "survival": "85%"}, {"smiles": "CCCC(=O)Nc1ccc(-c2nc3ncccc3o2)cc1C", "survival": "69%"}, {"smiles": "CC(C)NC(=O)Cn1nnc(-c2ccc(Cl)cc2)n1", "survival": "82%"}, {"smiles": "CCC(C(=O)Nc1cc(OC)ccc1OC)n1nc(-c2ccccc2)c2c(c1=O)CCCC2", "note": "(stereo unspecified)", "survival": "35% (active)"}, {"smiles": "COc1ccc(N2CCN(C(=O)c3ccc4c(c3)CCN4S(C)(=O)=O)CC2)cc1", "survival": "57%"}, {"smiles": "COc1ccc(-c2cc(C(=O)NC(C)c3ccccc3)c3cc(C(C)C)ccc3n2)cc1", "note": "(stereo unspecified)", "survival": "101%"}, {"smiles": "O=C(CSc1nc2c([nH]c3ccccc32)c(=O)n1-c1cccc(Cl)c1)N1CCc2ccccc21", "survival": "73%"}, {"smiles": "O=C(COc1ccc2oc3c(c2c1)CCCC3)Nc1ccc(Cl)cc1", "survival": "85%"}]}]}
